Active and inactive are the calls of the source. Rule for the calls: active = hit-call score of the fitted dose curve at least 0.9, where 1 is the maximum; inactive = score below 0.9.

Read-out in test [1]: Cyclin D1 (CCND1), CCND1 (gene 595)
The experiment in a line: LTEA_HepaRG_CCND1: Life Technologies and Expression Analysis (LTEA) Assay for Cyclin D1 (CCND1) using HepaRG (AID 2283451).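 For AC50: TaqMan qRT-PCR transcript level normalised to ACTB GAPDH and POLR2A housekeeping genes.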 As to conditions: mRNA level, 48 h; actives raise or lower the signal. The gist of the method:
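Differentiated human HepaRG cells in serum-free induction medium were exposed 48 h to eight half-log concentrations up to 100 uM in 0.5% DMSO; mRNA quantified by TaqMan qRT-PCR, normalized to ACTB, GAPDH, POLR2A, fitted bidirectionally versus DMSO.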

Read-out in test [2]: catalase (CAT), CAT (gene 847)
The experiment in a line: LTEA_HepaRG_CAT: Life Technologies and Expression Analysis (LTEA) Assay for catalase (CAT) using HepaRG (AID 2283452). As to conditions: mRNA level, 48 h; actives raise or lower the signal. The gist of the method:
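HepaRG cells in serum-free induction medium, 0.5% DMSO vehicle, exposed 48 h in duplicate over 8 half-log concentrations from 100 uM. CAT mRNA measured by qRT-PCR, normalized to ACTB, GAPDH, POLR2A; bidirectional fit versus DMSO.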

Read-out in test [3]: flavin-containing dimethylaniline monooxygenases 3 (FMO3), FMO3 (gene 2328)
The experiment in a line: LTEA_HepaRG_FMO3: Life Technologies and Expression Analysis (LTEA) Assay for flavin-containing dimethylaniline monooxygenases 3 (FMO3) using HepaRG (AID 2283453). The settings on record: mRNA level, 48 h; actives raise or lower the signal. The gist of the method:
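Differentiated HepaRG cells in serum-free induction medium, exposed 48 h in duplicate to 8 half-log concentrations up to 100 uM in 0.5% DMSO. FMO3 mRNA by qRT-PCR, normalized to ACTB, GAPDH, POLR2A; bidirectional fit vs DMSO.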

Read-out in test [4]: Cytochrome P450 (CYP1A1), CYP1A1 (gene 1543)
The experiment in a line: LTEA_HepaRG_CYP1A1: Life Technologies and Expression Analysis (LTEA) Assay for Cytochrome P450 (CYP1A1) using HepaRG (AID 2283454). The settings on record: mRNA level, 48 h; actives raise or lower the signal. In outline:
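Differentiated HepaRG cells in serum-free induction medium were exposed in duplicate for 48 h to eight half-log concentrations up to 100 uM in 0.5% DMSO. CYP1A1 mRNA was quantified by TaqMan qRT-PCR, normalized to ACTB, GAPDH and POLR2A.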

Read-out in test [5]: CFLAR gene, CFLAR (gene 8837)
The experiment in a line: LTEA_HepaRG_CFLAR: Life Technologies and Expression Analysis (LTEA) Assay for CFLAR gene using HepaRG (AID 2283455). As to conditions: mRNA level, 48 h; actives raise or lower the signal. In outline: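 Differentiated HepaRG cells in serum-free induction medium were exposed 48 h in duplicate to eight half-log concentrations up to 100 uM in 0.5% DMSO; mRNA measured by TaqMan qRT-PCR, normalized to ACTB, GAPDH, POLR2A; bidirectional fitting versus DMSO.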

Read-out in test [6]: Forkhead box O1 (FOXO1), FOXO1 (gene 2308)
The experiment in a line: LTEA_HepaRG_FOXO1: Life Technologies and Expression Analysis (LTEA) Assay for Forkhead box O1 (FOXO1) using HepaRG (AID 2283456). As to conditions: mRNA level, 48 h; actives raise or lower the signal. In outline: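 Differentiated HepaRG cells, in serum-free induction medium with 0.5% DMSO, exposed 48 h in duplicate to 8-point half-log series from 100 uM. FOXO1 mRNA measured by TaqMan qRT-PCR, normalized to ACTB, GAPDH, POLR2A; bidirectional fit versus DMSO.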

Read-out in test [7]: growth arrest and DNA damage 45 (GADD45A), GADD45A (gene 1647)
The experiment in a line: LTEA_HepaRG_GADD45A: Life Technologies and Expression Analysis (LTEA) Assay for growth arrest and DNA damage 45 (GADD45A) using HepaRG (AID 2283458). As to conditions: mRNA level, 48 h; actives raise or lower the signal. In outline: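 Cells plated and cultured 48 h, switched to serum-free induction medium, then dosed for 48 h (100 uM top, half-log dilutions, 0.5% DMSO). RNA was isolated and transcript measured by Fluidigm qRT-PCR.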

Read-out in test [8]: Forkhead box O3 (FOXO3), FOXO3 (gene 2309)
Nature of the test: LTEA_HepaRG_FOXO3: Life Technologies and Expression Analysis (LTEA) Assay for Forkhead box O3 (FOXO3) using HepaRG (AID 2283459). The settings on record: mRNA level, 48 h; actives raise or lower the signal. The gist of the method: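 Differentiated human HepaRG cells, 48 h post-plating, exposed in duplicate for 48 h in serum-free induction medium; 8-point half-log series from 100 uM in 0.5% DMSO. FOXO3 mRNA by TaqMan qRT-PCR, normalized to ACTB/GAPDH/POLR2A; bidirectional fit versus DMSO.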

Read-out in test [9]: ABC Transporter (ABCB1), ABCB1 (gene 5243)
Nature of the test: LTEA_HepaRG_ABCB1: Life Technologies and Expression Analysis (LTEA) Assay for ABC Transporter (ABCB1) using HepaRG (AID 2283460). As to conditions: mRNA level, 48 h; actives raise or lower the signal. In outline: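 HepaRG cells exposed in duplicate for 48 h in serum-free induction medium to eight half-log concentrations up to 100 uM in 0.5% DMSO. ABCB1 mRNA quantified by qRT-PCR, normalised to ACTB, GAPDH and POLR2A; fitted bidirectionally versus DMSO.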

Read-out in test [10]: ABC Transporter (ABCB11), ABCB11 (gene 8647)
The experiment in a line: LTEA_HepaRG_ABCB11: Life Technologies and Expression Analysis (LTEA) Assay for ABC Transporter (ABCB11) using HepaRG (AID 2283463). The settings on record: mRNA level, 48 h; actives raise or lower the signal. The gist of the method: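 Differentiated human HepaRG cells in serum-free induction medium, dosed in duplicate for 48 h. Eight-point half-log series from 100 uM in 0.5% DMSO; ABCB11 mRNA by qRT-PCR, normalized to ACTB, GAPDH, POLR2A, fitted bidirectionally versus DMSO.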

Read-out in test [11]: ABC Transporter (ABCC2), ABCC2 (gene 1244)
The experiment in a line: LTEA_HepaRG_ABCC2: Life Technologies and Expression Analysis (LTEA) Assay for ABC Transporter (ABCC2) using HepaRG (AID 2283464). As to conditions: mRNA level, 48 h; actives raise or lower the signal. In outline: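 HepaRG cells were plated 48 h, switched to serum-free induction medium, then exposed in duplicate for 48 h to 8 concentrations (top 100 uM, half-log steps, 0.5% DMSO). ABCC2 mRNA was measured by qRT-PCR normalized to ACTB/GAPDH/POLR2A; bidirectional fitting versus DMSO.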

Read-out in test [12]: Broad substrate specificity ATP-binding cassette transporter ABCG2 (Homo sapiens) (UniProt Q9UNQ0)
The experiment in a line: LTEA_HepaRG_ABCG2: Life Technologies and Expression Analysis (LTEA) Assay for ABC Transporter (ABCG2) using HepaRG (AID 2283465). As to conditions: mRNA level, 48 h; actives raise or lower the signal. The gist of the method: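 Differentiated HepaRG cells were exposed for 48 h in serum-free induction medium to 8 half-log concentrations, top 100 uM, in 0.5% DMSO. ABCG2 mRNA was measured by qRT-PCR, normalized to ACTB, GAPDH and POLR2A, with bidirectional fitting versus DMSO.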

Read-out in test [13]: ATP-citrate lyase (ACLY), ACLY (gene 47)
Nature of the test: LTEA_HepaRG_ACLY: Life Technologies and Expression Analysis (LTEA) Assay for ATP-citrate lyase (ACLY) using HepaRG (AID 2283466). The settings on record: mRNA level, 48 h; actives raise or lower the signal. The gist of the method: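 Differentiated HepaRG cells exposed 48 h in serum-free induction medium to eight half-log concentrations up to 100 uM in 0.5% DMSO, duplicates. Transcript measured by Fluidigm TaqMan qRT-PCR, normalized to ACTB, GAPDH, POLR2A; bidirectional fit versus DMSO.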

Read-out in test [14]: Peroxisomal acyl-coenzyme A oxidase 1 (ACOX1) gene, ACOX1 (gene 51)
The experiment in a line: LTEA_HepaRG_ACOX1: Life Technologies and Expression Analysis (LTEA) Assay for Peroxisomal acyl-coenzyme A oxidase 1 (ACOX1) gene using HepaRG (AID 2283467). The settings on record: mRNA level, 48 h; actives raise or lower the signal. In outline: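 HepaRG cells, plated 48 h then switched to serum-free induction medium, were exposed in duplicate for 48 h to 8-point half-log concentrations up to 100 uM in 0.5% DMSO. ACOX1 mRNA was measured by qRT-PCR, normalized to ACTB/GAPDH/POLR2A, and fitted bidirectionally versus DMSO.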

Read-out in test [15]: Alkaline Phosphatase, Placental (ALPP) gene, ALPP (gene 250)
Nature of the test: LTEA_HepaRG_ALPP: Life Technologies and Expression Analysis (LTEA) Assay for Alkaline Phosphatase, Placental (ALPP) gene using HepaRG (AID 2283468). As to conditions: mRNA level, 48 h; actives raise or lower the signal. The gist of the method: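 Differentiated human HepaRG cells were plated and cultured 48 h, then exposed in duplicate for 48 h in serum-free induction medium to eight half-log concentrations from 100 uM in 0.5% DMSO. ALPP mRNA was measured by TaqMan qRT-PCR, normalized to ACTB, GAPDH, POLR2A.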

Read-out in test [16]: Bcl-2 (BAD) gene, BAD (gene 572)
Nature of the test: LTEA_HepaRG_BAD: Life Technologies and Expression Analysis (LTEA) Assay for Bcl-2 (BAD) gene using HepaRG (AID 2283469). As to conditions: mRNA level, 48 h; actives raise or lower the signal. In outline: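 Differentiated HepaRG cells were exposed in duplicate in 0.5% DMSO for 48 h to eight-point half-log concentrations up to 100 uM. BAD mRNA was measured by Fluidigm TaqMan qRT-PCR, normalized to ACTB, GAPDH and POLR2A, and fitted bidirectionally against DMSO.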

Read-out in test [17]: Bcl-2 (BAX) gene, BAX (gene 581)
The experiment in a line: LTEA_HepaRG_BAX: Life Technologies and Expression Analysis (LTEA) Assay for Bcl-2 (BAX) gene using HepaRG (AID 2283470). The settings on record: mRNA level, 48 h; actives raise or lower the signal. The gist of the method:
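HepaRG (human liver), 48 h exposure, duplicate wells. 8-pt curve, half-log from 100 uM, 0.5% DMSO. BAX transcript by TaqMan qRT-PCR; ACTB/GAPDH/POLR2A normalization; gain or loss vs DMSO baseline.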

Read-out in test [18]: growth arrest and DNA damage 45 (GADD45B), GADD45B (gene 4616)
Nature of the test: LTEA_HepaRG_GADD45B: Life Technologies and Expression Analysis (LTEA) Assay for growth arrest and DNA damage 45 (GADD45B) using HepaRG (AID 2283461). As to conditions: mRNA level, 48 h; actives raise or lower the signal. The gist of the method:
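Differentiated HepaRG cells, plated 48 h then switched to serum-free induction medium, were exposed 48 h in duplicate to eight half-log concentrations from 100 uM in 0.5% DMSO; mRNA quantified by qRT-PCR, normalized to ACTB/GAPDH/POLR2A, bidirectional fit versus DMSO.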

Test [19] can be described thus: CEETOX_H295R_TESTO: CeeTox H295R High-throughput Steroidogenesis Assay for Testosterone (TESTO) (AID 2283457). As to conditions: actives raise or lower the signal. The gist of the method: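 H295R human adrenal cells in DMEM/F12 with ITS+ and Nu-Serum, exposed to chemicals for 48 h. Testosterone in medium measured by MTBE extraction, reverse-phase HPLC-MS/MS; bidirectional fit versus DMSO baseline. MTT viability checked in same wells.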

Read-out in test [20]: ABC Transporter (ABCC3), ABCC3 (gene 8714)
Nature of the test: LTEA_HepaRG_ABCC3: Life Technologies and Expression Analysis (LTEA) Assay for ABC Transporter (ABCC3) using HepaRG (AID 2283462). As to conditions: mRNA level, 48 h; actives raise or lower the signal. In outline: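 HepaRG cells in serum-free induction medium were exposed for 48 h in duplicate to 8-point half-log concentrations topping at 100 uM in 0.5% DMSO. ABCC3 mRNA was measured by qRT-PCR normalized to ACTB, GAPDH and POLR2A, with bidirectional fitting versus DMSO.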

Chain of Broad substrate specificity ATP-binding cassette transporter ABCG2 (Homo sapiens) (Q9UNQ0 whole entry, looked up): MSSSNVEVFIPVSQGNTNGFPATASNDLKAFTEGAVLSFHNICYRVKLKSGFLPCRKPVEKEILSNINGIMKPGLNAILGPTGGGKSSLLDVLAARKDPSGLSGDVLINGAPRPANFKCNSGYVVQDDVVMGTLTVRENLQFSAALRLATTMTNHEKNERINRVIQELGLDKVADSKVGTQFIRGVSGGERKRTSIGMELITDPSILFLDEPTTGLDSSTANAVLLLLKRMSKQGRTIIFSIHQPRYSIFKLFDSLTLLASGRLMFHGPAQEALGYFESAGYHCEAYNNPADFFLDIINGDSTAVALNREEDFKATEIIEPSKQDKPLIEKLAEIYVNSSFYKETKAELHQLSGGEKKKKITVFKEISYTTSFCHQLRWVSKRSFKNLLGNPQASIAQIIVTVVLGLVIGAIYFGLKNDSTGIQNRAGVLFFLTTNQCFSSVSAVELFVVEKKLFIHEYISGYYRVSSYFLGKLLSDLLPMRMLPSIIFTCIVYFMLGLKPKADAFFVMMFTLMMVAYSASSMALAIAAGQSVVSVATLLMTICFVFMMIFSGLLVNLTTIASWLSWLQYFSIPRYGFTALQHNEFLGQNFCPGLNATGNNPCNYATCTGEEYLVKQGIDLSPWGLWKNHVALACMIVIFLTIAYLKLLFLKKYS

The AC50 is the midpoint of the concentration-response curve, whichever way the signal moves. As for `c1ccc2c(c1)-c1cccc3cccc-2c13`, the outcome in test [1], in test [2], in [3], in test [5], in test [6] and in test [7] was inactive. For the same compound, the outcome in [8], in test [9], in [10], in [11], in test [12] and in test [13] was inactive. Also, the result in test [14], in test [15], in [16] and in test [17] was inactive. Moreover, in test [4], the AC50 was 33.3 µM (active).

For the compound `OCCCl`, the compound was classed as inactive in test [1], in [2], in [3], in test [4], in [5] and in test [6]. The result in test [7], in test [8], in test [9], in test [18], in test [10] and in test [11] was inactive. Moreover, the result in test [12], in test [13], in test [14], in test [15], in [16] and in test [17] was inactive.

Take `O=C(Nc1ccccc1)c1ccccc1I`: the AC50 was 22 µM (active) in test [1]; 50 µM (active) in [3]; 27.7 µM (active) in [4]; 14.6 µM (active) in [8]; 23.3 µM (active) in [10]; 11.7 µM (active) in test [12]. The compound was called inactive in [2], in [5], in test [6], in test [19], in test [7] and in [20]. Besides, the compound was classed as inactive in test [11], in test [13], in test [14], in test [15], in [16] and in [17].

For `Nc1ccc([N+](=O)[O-])cc1`, the outcome in [1], in test [2], in test [3], in test [5], in test [6] and in [7] was inactive. Moreover, the compound was classed as inactive in test [8], in test [9], in test [10], in [11], in test [12] and in test [13]. In addition, the result in test [14], in test [15], in test [16] and in test [17] was inactive. For the same compound, in [4], the AC50 was 50 µM (active).
